Data on 15 compounds can be found in article PMC5540273 (PLoS ONE, 2017).

Among the test systems are TLK1; TLK2; TNIK; TNK1; TNK2; TNNI3K; TRKB; TRPM6.
Settings in all cases: concentration: 1 μM, replicates: in singlicate; n = 1
The next experiment has as its system T1, TRKA.
T1 construct: gene NTRK1

The next experiment relates to T2, TRKC.
T2 construct: gene NTRK3
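Also: KINOMEscan kinase panel screen.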

For the compound `Cl.Cl.Cl.N#Cc1ccc(CCNc2nccc(-c3cccc(CN4CCNCC4)c3)n2)cc1` [GSK2137462], the “%Inh” value was found to be 9% in the experiment with TLK1; 3% with TLK2; 3% in the experiment with TNIK; 4% in the experiment on TNK1; 5% in the experiment with TNK2; 18% in the experiment on TNNI3K. Also, the “%Inh” value with TRKA stood at 56%; in the experiment on TRKB, 0%; with TRKC, 0%; in the experiment with TRPM6 it was 0%.

For `CNCc1ccc2nc(NC(=O)c3ccc(C(C)(C)C)cc3)cn2c1`, the “%Inh” value worked out at 0% with TLK1; 0% with TLK2; 8% with TNIK; 0% in the experiment on TNK1; 1% in the experiment on TNK2; 6% in the experiment on TNNI3K. In addition, the “%Inh” value with TRKA is recorded as 39%; in the experiment with TRKB it was 58%; in the experiment with TRKC, 28%; in the experiment with TRPM6, 1%.

Regarding `COc1ccc(Nc2nccc(N3CCC(NC(=O)C(C)c4ccc(Cl)cc4)CC3)n2)cc1` (stereo not drawn) [GSK1379812], the “%Inh” value in the experiment on TLK1 stood at 7%; in the experiment on TLK2, 0%; in the experiment with TNIK, 0%; with TNK1, 0%; in the experiment with TNK2 it was 8%; in the experiment with TNNI3K it was 2%. The “%Inh” value is reported as 49% with TRKA, 0% in the experiment with TRKB, 0% with TRKC and 0% with TRPM6.

On to `COC(=O)c1cccc(NC(=O)NC2CCN(c3ccnc(Nc4ccc(F)cc4)n3)C2)c1` (stereo not drawn) [GSK1379725], for which the “%Inh” value came out at 0% with TLK1; 0% in the experiment with TLK2; 0% in the experiment with TNIK; 0% with TNK1; 17% in the experiment on TNK2; 2% in the experiment with TNNI3K. Besides, the “%Inh” value amounted to 9% in the experiment on TRKA, 58% in the experiment on TRKB, 82% in the experiment with TRKC and 0% in the experiment with TRPM6.

For `COc1ccc(Nc2nccc(NCCNC(=O)Nc3cc(C)ccc3C)n2)cc1` [GSK1379899], the “%Inh” value in the experiment with TLK1, in the experiment with TLK2, in the experiment on TNIK, in the experiment with TNK1, in the experiment on TNK2 and in the experiment with TNNI3K was 0% throughout. For the same compound, the “%Inh” value with TRKA is 3%; in the experiment with TRKB, 0%; in the experiment on TRKC, 7%; in the experiment on TRPM6 it was 0%.

Consider `FC(F)(F)c1ccccc1-c1cc(-c2c[nH]nc2-c2ccccn2)ccn1` [GW679396], for which the “%Inh” value in the experiment on TLK1 is 0%; in the experiment on TLK2, 0%; in the experiment with TNIK, 18%; in the experiment on TNK1 it was 1%; in the experiment with TNK2, 0%; with TNNI3K, 0%. Besides, the “%Inh” value worked out at 39% in the experiment with TRKA, 0% in the experiment on TRKB, 0% with TRKC and 3% in the experiment on TRPM6.

With `COc1ccc(Nc2nccc(N3CCC(NC(=O)C(C)c4ccc(Cl)cc4)C3)n2)cc1` (stereo not drawn) [GSK1379735], the “%Inh” value stood at 0% in the experiment on TLK1; 0% in the experiment with TLK2; 10% in the experiment on TNIK; 0% in the experiment with TNK1; 15% with TNK2; 6% in the experiment with TNNI3K. The “%Inh” value in the experiment with TRKA came to 19%; in the experiment on TRKB, 0%; with TRKC, 11%; with TRPM6, 1%.

For the compound `Cc1ccc(NC(=O)Nc2ccccc2F)cc1-c1ccc(C(=O)Nc2ccncc2)cc1` [GSK1398477], the “%Inh” value in the experiment on TLK1 turned out to be 6%; in the experiment on TLK2, 0%; in the experiment on TNIK, 10%; in the experiment on TNK1, 10%; with TNK2, 34%; with TNNI3K, 53%. The “%Inh” value in the experiment with TRKA was determined as 10%; in the experiment on TRKB, 0%; in the experiment with TRKC, 0%; in the experiment with TRPM6, 21%.

For the compound `CS(=O)(=O)Cc1ccc(Nc2nccc(-c3c(-c4cccc(NC(=O)C5CCCCC5)c4)nn4ncccc34)n2)cc1` [GSK350559], the “%Inh” value is on record as 16% in the experiment with TLK1; 0% with TLK2; 0% in the experiment with TNIK; 29% with TNK1; 13% with TNK2; 0% in the experiment on TNNI3K. In addition, the “%Inh” value in the experiment on TRKA was determined as 39%; in the experiment with TRKB, 16%; with TRKC it was 27%; in the experiment on TRPM6, 0%.

Turning to `Nc1nccc(-c2c(-c3ccc(F)cc3)ncn2C2CCN(Cc3ccccc3)CC2)n1` [SB-219980], the “%Inh” value was 0% with TLK1; 0% with TLK2; 96.5% in the experiment with TNIK; 35% in the experiment with TNK1; 10% in the experiment on TNK2; 0% with TNNI3K. Besides, the “%Inh” value in the experiment on TRKA, in the experiment on TRKB, with TRKC and in the experiment on TRPM6 was 0% each time.

For `CC(=O)c1c(C)c2cnc(Nc3ccn(C)n3)nc2n(C2CCCC2)c1=O`, the “%Inh” value in the experiment with TLK1 was 1%; with TLK2, 0%; with TNIK, 0%; with TNK1, 54%; in the experiment with TNK2, 24%; in the experiment with TNNI3K, 16%. Also, the “%Inh” value in the experiment on TRKA was 29%; with TRKB, 0%; in the experiment with TRKC, 0%; with TRPM6, 0%.

Turning to `Nc1ncnc2occ(-c3ccc4c(c3)CCN4C(=O)Cc3cc(F)ccc3F)c12` [GSK2645446], the “%Inh” value in the experiment with TLK1, with TLK2, with TNIK, in the experiment on TNK1, in the experiment with TNK2 and in the experiment with TNNI3K was 0% in each case. In addition, the “%Inh” value was 9% with TRKA, 0% in the experiment on TRKB, 0% with TRKC and 0% in the experiment with TRPM6.

For the compound `CNC(=O)c1ccc(C)c(-n2c(C)cc(OCc3ccc(F)cc3F)c(Br)c2=O)c1`, the “%Inh” value in the experiment on TLK1, in the experiment on TLK2, in the experiment with TNIK, in the experiment with TNK1, in the experiment on TNK2 and in the experiment on TNNI3K was 0% in each case. The “%Inh” value with TRKA, with TRKB, in the experiment with TRKC and in the experiment on TRPM6 was 0% in each case.

Regarding `CCn1c(-c2ccccc2)nc2cnccc21` [SB-733416], the “%Inh” value with TLK1 is 0%; with TLK2 it was 0%; in the experiment on TNIK it was 0%; with TNK1 it was 31%; in the experiment on TNK2 it was 17%; in the experiment with TNNI3K, 16%. Further, the “%Inh” value with TRKA is on record as 0%; in the experiment on TRKB, 0%; in the experiment on TRKC, 25%; in the experiment with TRPM6 it was 0%.

Consider `Cc1c(Cn2c(C)c(C)n3c(=O)cc(N4CCOCC4)nc23)cccc1C(F)(F)F` [GSK2328680], for which the “%Inh” value in the experiment on TLK1 is listed as 0%; in the experiment with TLK2, 0%; in the experiment on TNIK, 0%; with TNK1, 0%; in the experiment on TNK2 it was 13%; in the experiment with TNNI3K it was 0%. For the same compound, the “%Inh” value in the experiment with TRKA turned out to be 12%; with TRKB, 0%; with TRKC, 21%; in the experiment on TRPM6, 0%.
